Results reported in PubChem BioAssay (NCATS).
Results filed as inconclusive are left out. A call without a number means that no potency is given here. Calls of active or inactive are those of the source. Unless noted, the call rests on the fitted dose curve; in most records, active means well fitted curve in the direction sought with a large enough effect; inconclusive means small, poorly fitted or top-dose-only effect, or another doubt; inactive means no such curve, though single readings can be large; an effect the other way counts as inactive or inconclusive.

Tests used:
[1] = biological target: Flap endonuclease 1 (Homo sapiens) (UniProt P39748); assay: qHTS Validation Assay for the Inhibitors of Human Flap endonuclease 1 (FEN1) (AID 488816)
Sequence of Flap endonuclease 1 (Homo sapiens) (P39748 whole entry, looked up): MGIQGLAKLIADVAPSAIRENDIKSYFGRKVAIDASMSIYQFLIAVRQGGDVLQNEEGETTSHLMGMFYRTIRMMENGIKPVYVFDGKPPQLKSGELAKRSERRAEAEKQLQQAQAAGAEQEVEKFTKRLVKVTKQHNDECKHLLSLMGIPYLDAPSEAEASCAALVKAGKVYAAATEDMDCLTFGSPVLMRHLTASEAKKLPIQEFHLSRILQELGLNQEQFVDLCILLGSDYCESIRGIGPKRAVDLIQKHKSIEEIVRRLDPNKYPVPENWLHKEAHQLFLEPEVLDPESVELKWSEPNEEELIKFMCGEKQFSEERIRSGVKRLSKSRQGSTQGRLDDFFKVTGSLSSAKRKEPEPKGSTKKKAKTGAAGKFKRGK
Method in brief: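 Human FEN1 (10 nM) preincubated 15 min at room temperature with compounds, then flap DNA substrate added at 50 nM final. Fluorescence read at 0 and 15 min; concentration-response fitted with four-parameter Hill equation.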

[2] = biological target: M-phase phosphoprotein 8 (Homo sapiens) (UniProt Q99549); assay: qHTS Validation Assay for Inhibitors for MPP8 Chromodomain Interactions with Methylated Histone Tails (AID 488949); further: nearly all actives have a fitted effect of over 55% in size; further: potency means the concentration at half of the fitted maximal effect
Sequence of M-phase phosphoprotein 8 (Homo sapiens) (Q99549 whole entry, looked up): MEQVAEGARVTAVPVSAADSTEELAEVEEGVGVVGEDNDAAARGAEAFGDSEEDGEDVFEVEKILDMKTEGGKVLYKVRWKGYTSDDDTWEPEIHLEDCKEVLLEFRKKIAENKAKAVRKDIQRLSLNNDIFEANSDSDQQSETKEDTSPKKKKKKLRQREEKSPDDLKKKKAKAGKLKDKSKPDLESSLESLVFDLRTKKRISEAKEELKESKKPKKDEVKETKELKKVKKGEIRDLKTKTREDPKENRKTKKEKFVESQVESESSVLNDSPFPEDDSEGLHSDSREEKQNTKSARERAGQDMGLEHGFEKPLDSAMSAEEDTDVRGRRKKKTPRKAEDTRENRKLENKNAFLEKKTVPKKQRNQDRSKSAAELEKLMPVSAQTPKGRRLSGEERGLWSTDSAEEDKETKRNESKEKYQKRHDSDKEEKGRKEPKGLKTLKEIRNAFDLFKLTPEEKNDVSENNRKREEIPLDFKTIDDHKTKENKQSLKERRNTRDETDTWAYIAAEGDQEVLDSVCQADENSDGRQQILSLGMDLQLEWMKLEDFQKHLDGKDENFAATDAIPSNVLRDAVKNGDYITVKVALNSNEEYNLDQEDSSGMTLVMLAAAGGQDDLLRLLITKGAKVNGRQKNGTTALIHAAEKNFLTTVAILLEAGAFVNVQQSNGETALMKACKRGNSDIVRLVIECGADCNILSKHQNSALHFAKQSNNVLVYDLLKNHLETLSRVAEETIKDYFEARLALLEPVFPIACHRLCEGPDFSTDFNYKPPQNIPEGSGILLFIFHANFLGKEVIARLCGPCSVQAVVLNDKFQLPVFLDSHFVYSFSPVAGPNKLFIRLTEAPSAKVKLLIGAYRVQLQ
Method in brief: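 AlphaScreen read-out: streptavidin donor and nickel chelate acceptor beads (final 10 ug/mL), 30 min in the dark at RT. Complex of 50 nM MPP8 and 50 nM b-H3(1-18)K9me3 peptide had been exposed to compounds for 30 min beforehand.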

[3] = biological target: Methanococcus maripaludis chaperonin (MmCpn) (UniProt Q6LX38); assay: High-Throughput Screening for Modulators of Cytosolic Chaperonin Activity: MmCpn Primary Screen (AID 488978);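 further: 50 nM MmCpn enzyme hydrolysing 30 µM ATP at 37 °C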
Sequence of Methanococcus maripaludis chaperonin (MmCpn) (Q6LX38 1-543): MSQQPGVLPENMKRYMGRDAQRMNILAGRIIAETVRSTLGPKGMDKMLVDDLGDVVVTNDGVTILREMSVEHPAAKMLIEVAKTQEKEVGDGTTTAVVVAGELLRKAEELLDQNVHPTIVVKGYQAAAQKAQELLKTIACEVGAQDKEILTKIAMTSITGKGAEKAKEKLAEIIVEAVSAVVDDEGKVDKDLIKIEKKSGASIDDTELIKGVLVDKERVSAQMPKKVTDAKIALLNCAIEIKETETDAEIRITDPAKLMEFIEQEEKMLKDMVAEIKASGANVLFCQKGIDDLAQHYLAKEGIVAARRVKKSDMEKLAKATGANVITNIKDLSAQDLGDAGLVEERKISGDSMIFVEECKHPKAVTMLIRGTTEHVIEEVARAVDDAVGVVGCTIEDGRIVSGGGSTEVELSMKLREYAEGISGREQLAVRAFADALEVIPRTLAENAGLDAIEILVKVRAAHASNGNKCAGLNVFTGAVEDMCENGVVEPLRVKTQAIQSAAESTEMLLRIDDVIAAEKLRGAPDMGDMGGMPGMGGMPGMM
Method in brief: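 ADP formation read by HTRF Transcreener, 665/590 nm emission after 320 nm excitation. Enzyme: archaeal chaperonin at 50 nM final; substrate ATP 30 uM final; 10 min, 37C, after 5 min compound preincubation at RT.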

[4] = biological target: Transient receptor potential cation channel subfamily V member 1 (Homo sapiens) (UniProt Q8NER1); assay: HTS Assay for Compounds that Act as Enhancers of the Vanilloid Receptor 1 (AID 488979)
Sequence of Transient receptor potential cation channel subfamily V member 1 (Homo sapiens) (Q8NER1 whole entry, looked up): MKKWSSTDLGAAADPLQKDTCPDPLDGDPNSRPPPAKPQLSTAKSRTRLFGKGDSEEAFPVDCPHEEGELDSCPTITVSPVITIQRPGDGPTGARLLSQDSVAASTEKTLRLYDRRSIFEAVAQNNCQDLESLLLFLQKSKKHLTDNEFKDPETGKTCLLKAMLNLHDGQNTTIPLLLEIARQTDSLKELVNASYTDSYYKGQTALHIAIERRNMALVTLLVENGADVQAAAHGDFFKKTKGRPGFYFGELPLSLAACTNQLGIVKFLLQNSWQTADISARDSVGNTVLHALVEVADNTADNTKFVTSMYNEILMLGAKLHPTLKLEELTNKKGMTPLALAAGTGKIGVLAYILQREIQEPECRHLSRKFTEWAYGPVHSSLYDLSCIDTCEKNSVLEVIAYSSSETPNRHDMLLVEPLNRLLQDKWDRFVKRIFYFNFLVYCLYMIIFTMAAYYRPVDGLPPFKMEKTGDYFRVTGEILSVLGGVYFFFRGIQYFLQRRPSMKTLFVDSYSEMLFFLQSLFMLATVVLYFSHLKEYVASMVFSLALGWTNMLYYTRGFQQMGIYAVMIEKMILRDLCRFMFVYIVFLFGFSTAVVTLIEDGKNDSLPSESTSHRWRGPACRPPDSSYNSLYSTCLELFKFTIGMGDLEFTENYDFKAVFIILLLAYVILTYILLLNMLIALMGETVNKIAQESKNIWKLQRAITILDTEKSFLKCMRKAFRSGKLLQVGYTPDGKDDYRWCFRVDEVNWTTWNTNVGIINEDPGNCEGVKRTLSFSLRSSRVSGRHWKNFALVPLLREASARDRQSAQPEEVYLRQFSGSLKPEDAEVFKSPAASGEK
Method in brief: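 TRPV1 cells loaded with Fluo-8 calcium dye; compound added and Ca2+ signal (ex 480/em 520 nm) followed 3 min, then capsaicin at EC20 added and read 2 more min to detect enhancement.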

[5] = biological target: Thyrotropin receptor (Homo sapiens) (UniProt P16473); assay: qHTS Assay for Antagonists of the Thyroid Stimulating Hormone Receptor (AID 488980); further: series mostly up to about 58 µM
Sequence of Thyrotropin receptor (Homo sapiens) (P16473 whole entry, looked up): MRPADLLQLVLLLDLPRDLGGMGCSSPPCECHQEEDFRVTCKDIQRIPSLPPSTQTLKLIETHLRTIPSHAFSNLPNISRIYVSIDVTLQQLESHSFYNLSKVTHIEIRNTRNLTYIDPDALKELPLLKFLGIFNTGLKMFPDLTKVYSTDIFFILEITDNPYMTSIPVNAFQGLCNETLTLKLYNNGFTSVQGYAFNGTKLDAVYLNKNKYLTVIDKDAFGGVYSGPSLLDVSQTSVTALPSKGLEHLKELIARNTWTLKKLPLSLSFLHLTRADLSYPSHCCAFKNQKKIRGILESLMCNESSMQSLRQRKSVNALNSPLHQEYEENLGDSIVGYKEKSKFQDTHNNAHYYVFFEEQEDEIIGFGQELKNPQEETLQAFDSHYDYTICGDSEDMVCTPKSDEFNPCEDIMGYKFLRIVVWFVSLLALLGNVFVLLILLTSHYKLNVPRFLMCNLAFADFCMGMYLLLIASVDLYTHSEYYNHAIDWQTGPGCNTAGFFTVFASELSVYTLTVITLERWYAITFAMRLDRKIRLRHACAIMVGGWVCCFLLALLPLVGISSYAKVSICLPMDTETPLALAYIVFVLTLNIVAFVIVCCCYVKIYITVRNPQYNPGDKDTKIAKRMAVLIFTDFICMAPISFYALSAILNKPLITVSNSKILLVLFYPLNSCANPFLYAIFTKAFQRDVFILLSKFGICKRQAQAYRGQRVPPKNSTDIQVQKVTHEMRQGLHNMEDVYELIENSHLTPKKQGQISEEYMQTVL
Method in brief: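 TSHR-HEK293 cells; 70 uM RO 20-1724 PDE inhibitor; compound + EC80 TSH (4 nM final); anti-cAMP cryptate antibody/cAMP-d2 in lysis buffer, 30 min RT; HTRF 665/620 nm read.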

[6] = biological target: D(1A) dopamine receptor (Homo sapiens) (UniProt P21728); assay: HTS Assay for Allosteric Agonists of the Human D1 Dopamine Receptor: Primary Screen for Agonists (AID 488981)
Sequence of D(1A) dopamine receptor (Homo sapiens) (P21728 whole entry, looked up): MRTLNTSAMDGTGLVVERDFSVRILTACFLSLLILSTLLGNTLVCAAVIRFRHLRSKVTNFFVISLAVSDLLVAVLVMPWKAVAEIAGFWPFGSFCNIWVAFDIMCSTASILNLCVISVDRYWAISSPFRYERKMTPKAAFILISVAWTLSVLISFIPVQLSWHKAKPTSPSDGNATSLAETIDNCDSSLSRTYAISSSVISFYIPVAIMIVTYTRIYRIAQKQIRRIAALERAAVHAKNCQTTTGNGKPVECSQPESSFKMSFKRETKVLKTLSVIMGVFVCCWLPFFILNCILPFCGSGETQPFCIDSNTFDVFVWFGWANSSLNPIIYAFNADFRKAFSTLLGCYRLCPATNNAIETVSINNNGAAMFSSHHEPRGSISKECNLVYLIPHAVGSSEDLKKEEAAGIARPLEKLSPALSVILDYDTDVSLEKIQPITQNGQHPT
Method in brief: (§1)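 Tetracycline-induced HEK293 Trex D1 cells with forced coupling to calcium, loaded with no-wash calcium dye; kinetic fluorescence read 180 s after compound addition for agonism, then a further 180 s after an EC20 dopamine challenge for potentiation.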

[7] = biological target: D(1A) dopamine receptor (Homo sapiens) (UniProt P21728); assay: HTS Assay for Allosteric Agonists of the Human D1 Dopamine Receptor: Primary Screen for Antagonists (AID 488983);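 further: calcium flux response to an EC80 dopamine challenge measured with no-wash dye; nearly all actives have a fitted effect of over 65% in size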; further: potency means the concentration at half of the fitted maximal effect
Method in brief: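 Tetracycline-induced HEK293 T-REx D1 line, force-coupled to calcium flux, read with no-wash calcium dye. Compound added after 10 s baseline, read 180 s for agonism, then EC80 dopamine added and read a further 180 s.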

[8] = Validation screen for small molecules that induce genotoxicity in human embryonic kidney (HEK293T) cells expressing luciferase-tagged ELG1 (AID 493106)
Method in brief: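 HEK293T cells expressing luciferase-tagged ELG1, 2,000 cells/well, exposed to compound 16 hr at 37 °C, 5% CO2. Luciferase read after ONE-Glo, 30 min at room temperature; increased signal indicates genetic stress.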

[9] = biological target: Thyrotropin-releasing hormone receptor (Homo sapiens) (UniProt P34981); assay: qHTS for Small Molecule Agonists and Allosteric Enhancers of Human TRH Receptor: Validation Screen for Agonists (AID 493127;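 active means calcium activation more than 3 SD above the typical response in the agonist read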); details: TRH receptor agonist cell assay; at 2 µM; stronger effect = higher value
Sequence of Thyrotropin-releasing hormone receptor (Homo sapiens) (P34981 whole entry, looked up): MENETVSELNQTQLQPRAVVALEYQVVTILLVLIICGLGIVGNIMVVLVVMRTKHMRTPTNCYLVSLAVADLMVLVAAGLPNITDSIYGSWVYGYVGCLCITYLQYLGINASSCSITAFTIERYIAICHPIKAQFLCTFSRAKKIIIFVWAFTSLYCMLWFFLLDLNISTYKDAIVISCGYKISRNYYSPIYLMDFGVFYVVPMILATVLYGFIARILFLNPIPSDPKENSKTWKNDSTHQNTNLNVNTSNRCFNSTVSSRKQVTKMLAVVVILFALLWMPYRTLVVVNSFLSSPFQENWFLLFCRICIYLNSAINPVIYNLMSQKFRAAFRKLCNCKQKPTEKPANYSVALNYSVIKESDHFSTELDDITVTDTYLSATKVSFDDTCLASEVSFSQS
Method in brief: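 TRHR cells loaded with fluo-8 calcium dye; FDSS kinetic fluorescence (Ex 480/Em 530) read at 1 s/cycle after 23 nL compound addition. Agonist-mode calcium response recorded before the 10 nM TRH (EC20) addition.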

[10] = Nrf2 qHTS screen for inhibitors: Validation (AID 493153; active means well fitted inhibition curve with a large enough effect in the main read-out, with a control signal flat, not every such curve was filed as active); details: Potency: luciferase luminescence; viability change: measured here: cytotoxicity max response
Method in brief: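 A549 cells carrying ARE-firefly luciferase reporter, 5000 cells/well in 5% FBS OPTI-MEM, treated with compound over a concentration series for 18-24 h at 37 C. Luciferase luminescence gave Nrf2 activity; CellTiter-Fluor fluorescence gave viability.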

[11] = qHTS for Inhibitors of Cell Surface uPA Generation: Validation Assay (AID 493164)
Method in brief: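 RAW 264.7 cells (4000/well) were plated overnight, then exposed for 18 h at 37 C, 5% CO2 to compounds in a 7-point 1:5 titration (2.45 nM–38.3 uM final). Intracellular ATP was read by ATP-Lite luminescence.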

[12] = biological target: Galactokinase (Homo sapiens) (UniProt P51570); assay: qHTS Validation Assay for Inhibitors of Human Galactokinase (GALK) (AID 493189)
Sequence of Galactokinase (Homo sapiens) (P51570 whole entry, looked up): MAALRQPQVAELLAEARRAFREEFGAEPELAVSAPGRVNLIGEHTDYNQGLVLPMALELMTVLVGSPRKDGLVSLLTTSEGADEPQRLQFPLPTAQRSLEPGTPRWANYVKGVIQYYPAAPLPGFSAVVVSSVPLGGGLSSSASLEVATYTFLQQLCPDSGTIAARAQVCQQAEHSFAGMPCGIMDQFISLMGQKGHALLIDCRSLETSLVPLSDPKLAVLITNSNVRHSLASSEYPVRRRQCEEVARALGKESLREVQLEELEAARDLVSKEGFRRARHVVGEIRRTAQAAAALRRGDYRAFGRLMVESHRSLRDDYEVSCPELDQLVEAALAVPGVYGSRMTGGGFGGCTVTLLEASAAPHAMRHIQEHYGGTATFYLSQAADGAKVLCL
Method in brief: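 Luminescence from leftover ATP (Kinase-Glo Plus, 10 min) served as read-out after a 1 h room-temperature reaction of 5 nM GALK, 100 uM galactose and 35 uM ATP at pH8.0.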

[13] = Validation screen for small molecules that induce DNA re-replication in SW480 colon adenocarcinoma cells (AID 504364)
Method in brief: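 SW480 cells (250/well) exposed 48 h at 37 C, 5% CO2, then Hoechst-stained 40 min. Nuclear DNA content imaged by fluorescence scanning (405 nm excitation, 500-530 nm emission); re-replication scored as increased nuclei with elevated intensity.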

[14] = biological target: Peptidyl-prolyl cis-trans isomerase NIMA-interacting 1 (Homo sapiens) (UniProt Q13526); assay: qHTS Validation Assay to Find Inhibitors of Pin1 (AID 504536; active means well fitted inhibition curve with a large enough effect in the polarisation, with a control signal flat, not every such curve was filed as active; the % refers to the polarisation)
Sequence of Peptidyl-prolyl cis-trans isomerase NIMA-interacting 1 (Homo sapiens) (Q13526 whole entry, looked up): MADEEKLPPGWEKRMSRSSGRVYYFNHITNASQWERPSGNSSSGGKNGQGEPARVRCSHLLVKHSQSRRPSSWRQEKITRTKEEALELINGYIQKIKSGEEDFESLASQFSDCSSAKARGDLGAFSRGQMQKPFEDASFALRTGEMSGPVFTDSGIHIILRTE
Method in brief: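 Fluorescence polarization competition: compounds (titration) displace HiFluor-488-labeled Pin1-1b peptide from Pin1 (0.3 uM final) in pH 7.5 HEPES buffer with DTT, 10 min at room temperature; %Activity normalized to no-enzyme wells, curves fitted.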

[15] = biological target: Phosphoglycerate kinase, glycosomal (Trypanosoma brucei brucei) (UniProt P07378); assay: qHTS Validation Assay to Find Inhibitors of Phosphoglycerate Kinase (AID 504547)
Method in brief: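 PGK activity was coupled to GAPDH (100nM final), which generates the unstable substrate 1,3-bisphosphoglycerate in-well. Reactions ran 60 minutes at room temperature in 100mM TEA pH 7.6, 5mM MgCl2, 0.01% Tween-20, then Kinase-Glo Plus luminescence was read.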

[16] = biological target: ATPase family AAA domain-containing protein 5 (Homo sapiens) (UniProt Q96QE3); assay: Validation screen for small molecules that inhibit ELG1-dependent DNA repair in human embryonic kidney (HEK293T) cells expressing luciferase-tagged ELG1 (AID 493107); further: nearly all actives have a fitted effect of over 70% in size; further: potency means the concentration at half of the fitted maximal effect
Method in brief: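 HEK293T cells expressing luciferase-tagged ELG1, 2,000 per well, treated with 5-fluorouridine plus compound for 16 h at 37 C. ONE-Glo luminescence after 30 min at room temperature reports ELG1 reporter level.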

[17] = biological target: Chromobox protein homolog 1 (Homo sapiens) (UniProt P83916); assay: qHTS Validation Assay for Inhibitors of HP1-beta Chromodomain Interactions with Methylated Histone Tails (AID 488953); further: nearly all actives have a fitted effect of over 50% in size; further: potency means the concentration at half of the fitted maximal effect
Sequence of Chromobox protein homolog 1 (Homo sapiens) (P83916 whole entry, looked up): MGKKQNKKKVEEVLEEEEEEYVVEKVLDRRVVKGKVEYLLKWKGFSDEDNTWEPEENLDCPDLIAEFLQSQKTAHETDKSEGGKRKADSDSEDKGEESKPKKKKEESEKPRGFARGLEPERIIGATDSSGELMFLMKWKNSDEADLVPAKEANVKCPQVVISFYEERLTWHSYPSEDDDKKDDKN
Method in brief: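 HP1-beta (50 nM) preformed 30 min with biotinylated H3(1-18)K9me3 peptide (50 nM) in PBS pH 7.4, 0.01% Tween-20. Compounds added for 30 min at room temperature. Complex disruption read by AlphaScreen with streptavidin donor/nickel chelate acceptor beads (10 ug/mL each).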

[18] = biological target: D(1A) dopamine receptor (Homo sapiens) (UniProt P21728); assay: HTS Assay for Allosteric Agonists of the Human D1 Dopamine Receptor: Primary Screen for Potentiators (AID 488982)
Method in brief: as §1

[19] = biological target: ATP-dependent 6-phosphofructokinase (Trypanosoma brucei brucei) (UniProt O15648); assay: qHTS Assay to Find Inhibitors of T. brucei phosphofructokinase: hit validation (AID 492961); further: series mostly up to about 51 µM
Method in brief: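 Luminescence from ADP-Glo reports ADP generated as T. brucei PFK (1.25 nM) phosphorylates 0.5 mM fructose-6-phosphate using 0.1 mM ATP. Reactions ran 45 min at room temperature, pH 8.0.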

Row | SMILES | Potency [1] | Potency [2] | outcome [3] | outcome [4] | outcome [5] | Potency [6] | Potency [7] | Potency [8] | activation [9] | Potency [10] | viability change [10] [%] | outcome [11] | outcome [12] | Potency [13] | Potency [14] | Potency [15] | Potency [16] | Potency [17] | Potency [18] | Potency [19]
1 | CCCN(CCC)[C@H]1CCc2c(F)ccc(O)c2C1 | inactive | inactive | inactive | inactive | inactive | inactive | inactive | inactive | -3.06% (inactive) | inactive | -8.48 | inactive | inactive | inactive | inactive | inactive | – | – | – | –
2 | NC(N)=NOCC[C@H](N)C(=O)O | inactive | inactive | inactive | inactive | inactive | inactive | inactive | inactive | -0.375% (inactive) | inactive | 10.2 | inactive | inactive | inactive | inactive | inactive | inactive | – | – | –
3 | COc1ccc2c(c1)c(CCN1CCOCC1)c(C)n2C(=O)c1cccc(Cl)c1Cl | inactive | – | inactive | – | – | inactive | inactive | inactive | – | – | – | inactive | – | – | inactive | inactive | 8.2 µM (active) | 44.7 µM (active) | – | –
4 | CN1CC[C@@]2(C)c3cc(OC(=O)Nc4ccccc4)ccc3N(C)[C@@H]12 | inactive | inactive | inactive | – | – | inactive | inactive | – | – | inactive | -13.9 | inactive | – | – | inactive | inactive | inactive | – | inactive | –
5 | Cc1o[nH]c(=O)c1CC(N)C(=O)O (configuration not stated) | inactive | inactive | inactive | inactive | – | inactive | inactive | – | – | inactive | 2.81 | – | inactive | inactive | inactive | inactive | inactive | – | inactive | –
6 | CC(C)(O)[C@@H]1C2OC(=O)[C@@H]1[C@]1(O)C[C@H]3O[C@]34C(=O)O[C@H]2[C@]14C (tested in a mixture with another compound) | inactive | inactive | inactive | – | – | inactive | inactive | inactive | – | inactive | -3 | inactive | – | – | inactive | inactive | inactive | – | inactive | –
7 | CC(C)CC(NP(=O)(O)O[C@@H]1O[C@@H](C)[C@H](O)[C@@H](O)[C@H]1O)C(=O)NC(Cc1c[nH]c2ccccc12)C(=O)O (some centres not stated) | inactive | inactive | – | inactive | inactive | – | – | – | 1.38% (inactive) | – | – | – | inactive | inactive | – | – | – | – | – | –
8 | CC(C)[C@@]1(NC(=O)[C@@H]2C[C@@H]3c4cccc5[nH]cc(c45)C[C@H]3N(C)C2)O[C@@]2(O)[C@@H]3CCCN3C(=O)[C@H](Cc3ccccc3)N2C1=O | inactive | inactive | inactive | – | – | inactive | 5.62 µM (active) | inactive | – | inactive | 10.7 | – | – | – | inactive | inactive | – | – | – | –
9 | C[C@H](N)CN1CCc2ccc(Br)cc21 | inactive | inactive | inactive | – | inactive | – | inactive | inactive | 0.625% (inactive) | inactive | -2.43 | inactive | inactive | inactive | inactive | inactive | inactive | – | inactive | –
10 | CC(N)Cc1c[nH]c2ccc(O)cc12 (configuration not stated) | inactive | inactive | inactive | inactive | – | inactive | – | – | 1.38% (inactive) | inactive | -2.01 | inactive | inactive | inactive | inactive | inactive | – | – | inactive | –
11 | NC(=O)CI | inactive | 8.91 µM (active) | inactive | inactive | inactive | inactive | inactive | inactive | -0.125% (inactive) | inactive | 7.18 | – | inactive | inactive | inactive | inactive | inactive | – | – | –
12 | N[C@@]1(C(=O)O)CC[C@@H](C(=O)O)C1 | – | inactive | inactive | inactive | inactive | inactive | inactive | inactive | -0.25% (inactive) | inactive | 4.39 | inactive | inactive | inactive | inactive | inactive | inactive | inactive | – | –
13 | C[C@H]1CC[C@@H]2[C@@H](C)[C@H]3[C@H](C[C@H]4[C@@H]5CC=C6CC(O[C@@H]7O[C@H](CO)[C@H](O)[C@H](O[C@@H]8O[C@H](CO)[C@@H](O)[C@H](O)[C@H]8O)[C@H]7O[C@H]7O[C@@H](C)[C@H](O)[C@@H](O)[C@H]7O)CC[C@]6(C)[C@H]5CC[C@]34C)N2C1 (some centres not stated) | – | – | – | – | – | – | – | – | – | – | – | – | – | – | – | – | – | – | – | inactive
14 | c1ccc2c(c1)[I+]c1ccccc1-2 | – | inactive | inactive | inactive | – | inactive | inactive | inactive | -4.44% (inactive) | – | – | – | inactive | – | inactive | inactive | 10.3 µM (active) | inactive | inactive | –
15 | CCCC(C)C1(CC)C(=O)NC(=O)NC1=O (configuration not stated) | – | – | – | – | – | – | – | – | – | – | – | – | – | – | – | – | – | – | – | inactive
